HP1b chromo inh: HP1-beta chromodomain-methylated histone interaction inhibition; P83916; AlphaScreen HP1-beta / biotin-H3K9me3 peptide binding; Potency, µM (highest dose often 114 µM), actives largely listed as inhibitors; 390,000 compounds, 0.56% hits; AID 540317; also: nearly all actives have a fitted effect of over 70% in size
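Compound inhibition of the preformed complex between 50 nM HP1-beta and 50 nM biotinylated H3K9me3 peptide was read by AlphaScreen. Buffer was PBS pH 7.4 with 0.01% Tween-20. Incubations ran 30 min at room temperature, with 10 ug/mL donor/acceptor beads.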
G9a block: inhibitors of human histone lysine methyltransferase G9a; G9a H3K9 monomethylation, AlphaScreen, 2 h; Potency, µM (series often up to 102 µM), actives largely listed as inhibitors; 350,000 compounds, 8.8% hits; AID 504332; also: nearly all actives have a fitted effect of over 75% in size
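Step 1: enzyme (final 20 nM) with compound, 15 min RT. Step 2: substrate peptide 500 nM and SAM 20 uM, 2 h RT. Step 3: anti-H3K9me1 antibody and AlphaScreen beads, 10 min, then plate read.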
ALOX12 inh: ALOX12 (human) lipoxygenase inhibition; 580,000 compounds, 1.1% hits; purified 12hLO, xylenol orange hydroperoxide absorbance; P18054; AID 1671190; Potency, µM (titrated, usually from 108 µM), usual class: inhibitors
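Hydroperoxide product was detected by ferrous iron/xylenol orange as the 573 to 405 nm absorbance ratio. Arachidonic acid at 40 uM (final) was turned over for 30 min at room temperature by 150 nM human 12hLO, pH 7.0 Hepes buffer, after 15 min compound preincubation.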
JMJD2A Tudor inh: blocks the human JMJD2A Tudor domain | AID 504339 | 390,000 compounds, 4.4% hits | Potency, µM (titrated, usually from 114 µM), usual class: inhibitors | AlphaScreen JMJD2A-Tudor / H3K4me3 peptide binding; also: nearly all actives have a fitted effect of over 50% in size
BAZ2B inh: blocks human BAZ2B. AlphaScreen BAZ2B-H3K14Ac peptide displacement. Potency, µM (series often up to 114 µM), usual class: inhibitors. 360,000 compounds, 4.4% hits. AID 504333; also: nearly all actives have a fitted effect of over 60% in size
Target sequence (Q9UIF8 whole entry, looked up): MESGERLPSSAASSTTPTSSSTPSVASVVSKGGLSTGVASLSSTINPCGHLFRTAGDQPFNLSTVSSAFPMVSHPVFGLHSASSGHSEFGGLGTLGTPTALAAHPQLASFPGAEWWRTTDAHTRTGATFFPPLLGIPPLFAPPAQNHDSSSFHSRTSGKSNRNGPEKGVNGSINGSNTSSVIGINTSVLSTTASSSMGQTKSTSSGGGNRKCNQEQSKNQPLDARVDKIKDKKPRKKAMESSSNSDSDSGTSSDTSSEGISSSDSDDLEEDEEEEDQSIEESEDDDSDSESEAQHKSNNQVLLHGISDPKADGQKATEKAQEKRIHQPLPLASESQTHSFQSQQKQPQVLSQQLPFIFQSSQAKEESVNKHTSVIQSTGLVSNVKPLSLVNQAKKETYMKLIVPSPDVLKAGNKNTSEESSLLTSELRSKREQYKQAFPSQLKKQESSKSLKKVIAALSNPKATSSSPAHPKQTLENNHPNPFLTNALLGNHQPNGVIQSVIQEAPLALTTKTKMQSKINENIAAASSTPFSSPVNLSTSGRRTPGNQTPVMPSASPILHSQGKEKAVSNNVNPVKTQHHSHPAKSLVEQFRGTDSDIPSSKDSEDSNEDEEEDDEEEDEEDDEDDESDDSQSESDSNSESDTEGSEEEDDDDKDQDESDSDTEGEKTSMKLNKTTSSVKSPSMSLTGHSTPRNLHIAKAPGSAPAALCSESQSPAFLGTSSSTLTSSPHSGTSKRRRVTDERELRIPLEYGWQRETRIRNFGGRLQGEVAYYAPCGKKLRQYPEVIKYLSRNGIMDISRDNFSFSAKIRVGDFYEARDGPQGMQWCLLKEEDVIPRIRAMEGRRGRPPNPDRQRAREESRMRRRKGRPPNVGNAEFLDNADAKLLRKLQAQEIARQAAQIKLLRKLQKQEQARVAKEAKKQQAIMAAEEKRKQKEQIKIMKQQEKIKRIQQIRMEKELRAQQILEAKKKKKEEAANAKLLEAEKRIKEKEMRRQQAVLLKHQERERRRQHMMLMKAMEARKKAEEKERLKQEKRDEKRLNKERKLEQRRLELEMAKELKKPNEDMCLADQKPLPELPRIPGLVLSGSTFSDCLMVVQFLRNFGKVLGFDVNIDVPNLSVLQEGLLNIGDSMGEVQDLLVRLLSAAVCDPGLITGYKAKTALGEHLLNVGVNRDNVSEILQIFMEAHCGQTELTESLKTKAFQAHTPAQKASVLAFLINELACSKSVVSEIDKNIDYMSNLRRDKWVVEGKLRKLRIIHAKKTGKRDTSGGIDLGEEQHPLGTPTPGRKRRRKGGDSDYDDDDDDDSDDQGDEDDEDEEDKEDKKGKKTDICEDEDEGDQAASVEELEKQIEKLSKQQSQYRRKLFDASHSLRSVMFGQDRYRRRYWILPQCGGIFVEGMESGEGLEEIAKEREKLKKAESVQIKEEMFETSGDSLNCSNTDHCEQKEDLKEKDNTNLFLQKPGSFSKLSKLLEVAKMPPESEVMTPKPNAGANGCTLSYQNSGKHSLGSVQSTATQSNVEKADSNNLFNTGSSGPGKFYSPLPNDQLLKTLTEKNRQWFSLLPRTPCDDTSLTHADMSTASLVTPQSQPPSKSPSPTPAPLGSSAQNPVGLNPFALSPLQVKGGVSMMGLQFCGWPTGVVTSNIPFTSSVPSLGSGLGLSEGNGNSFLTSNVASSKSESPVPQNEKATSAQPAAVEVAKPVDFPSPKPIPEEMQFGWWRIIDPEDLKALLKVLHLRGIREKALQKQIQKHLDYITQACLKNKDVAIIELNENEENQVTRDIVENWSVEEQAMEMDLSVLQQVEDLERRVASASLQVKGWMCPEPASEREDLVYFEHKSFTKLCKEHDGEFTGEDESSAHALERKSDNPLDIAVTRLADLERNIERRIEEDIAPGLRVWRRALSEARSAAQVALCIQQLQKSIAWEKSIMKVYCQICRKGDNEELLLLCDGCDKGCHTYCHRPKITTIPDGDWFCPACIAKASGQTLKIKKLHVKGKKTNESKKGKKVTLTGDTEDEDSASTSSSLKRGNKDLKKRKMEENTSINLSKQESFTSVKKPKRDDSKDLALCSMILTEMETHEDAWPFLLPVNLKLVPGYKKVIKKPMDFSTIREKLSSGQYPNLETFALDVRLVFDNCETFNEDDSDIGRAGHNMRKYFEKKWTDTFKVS
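Inhibition is scored as reduced AlphaScreen emission. The BAZ2B/b-H3(5-23)K14Ac complex (50 nM each) in PBS pH 7.4, 0.01% Tween-20 meets compound (up to 110 uM) for 30 min at RT before bead addition.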
PLK1 PBD block: inhibitors of human PLK1 polo-box domain binding. P53350. Plk1 PBD binding of FITC phosphopeptide, fluorescence polarization. Potency, µM, hits mostly inhibitors. 360,000 compounds, 2.8% hits; also: series mostly up to about 57 µM; nearly all actives have a fitted effect of over 65% in size
Numbers stand for hits; n = inactive; u = inconclusive; x = not tested or not shown; [ ] = another dose, or the depositor's remark. The list is not random: actives were taken first. Their share in the collection is about 9%. Calls follow the shape of the dose curve; as a rule, active = well fitted curve in the direction sought with a large enough effect; inconclusive = small, poorly fitted or top-dose-only effect, or another doubt; inactive = no such curve, though single readings can be large; an effect the other way counts as inactive or inconclusive.

SMILES	HP1b chromo inh	G9a block	ALOX12 inh	JMJD2A Tudor inh	BAZ2B inh	PLK1 PBD block
CCN(c1ccccc1)S(=O)(=O)c1ccc(C(=O)N(CCCN(C)C)c2nc3cc4c(cc3s2)OCO4)cc1	u	40µM	u	40µM	n	n
c1ccc(-c2ccc(C3=Nn4c(nnc4-c4cc(-c5ccccc5)n[nH]4)SC3)cc2)cc1	n	x	n	n	n	n
CCCNC(=O)N[C@@H]1C=C(C(=O)N[C@@H](Cc2ccc(OC)cc2)C(N)=O)C[C@@H](O)[C@@H]1O	x	x	n	x	x	x
Cc1noc(C)c1-c1nc(NCCN2CCOCC2)c2ccccc2n1	x	n[0.501 µM]	56µM	x	x	x
COc1ccc(S[C@]2(C(=O)NCC(F)(F)F)CC(=O)N[C@@H]2c2ccc(OC)cc2)cc1	x	x	31.6µM	x	x	x
Cc1cccc(OCCCCN2CCNCC2)c1	n	x	u	n	x	n
CS(=O)(=O)c1nc(-c2ccc(F)cc2)cc(C(F)(F)F)n1	n	45µM	n	n	n	24µM
CC(=O)c1cccc(NC(=S)N2CCN(S(=O)(=O)c3ccccc3)CC2)c1	u	45µM	n	n	n	u
CCN(CC)c1ccc(N=Cc2ccccc2[N+](=O)[O-])cc1	8.9µM	8.9µM	u	8.9µM	3.2µM	n
NS(=O)(=O)c1ccc(N/C=C\C(=O)c2ccc(F)cc2)cc1	n	n	n	n	n	n
CC(=O)c1ccc(OCc2cn(CC(=O)c3ccc(O)cc3)nn2)cc1	n	x	u	u	x	n
CN1Cc2ncnc(NCCc3ccc(F)cc3)c2CN(c2ccc(Cl)cc2)C1=O	x	x	71µM	x	x	x
O=C(COc1cccc(Br)c1)N/N=C1\CCCc2ccccc21	n	n	n	n	x	n
COc1cc(C(=O)NC(=S)Nc2ccc(Cc3ccncc3)cc2)cc(OC)c1OC	n	n[2.33 µM]	n	u	n	n
O=C(CNC(=S)N(CCCN1CCOCC1)Cc1cccs1)NC1CCCCCCC1	n	n	n	n	n	n
Cc1ccc(OCC(=O)c2cc(C)n(C)c2C)c([N+](=O)[O-])n1	n	u	n	n	56µM	n
CC(=O)Nc1sc2c(c1C(c1ccc(Cl)cc1)N1CCOCC1)CCCC2 (stereo unspecified)	u	45µM	u	u	u	n
COc1cccc(C(Nc2ccccn2)c2c(NC(=O)c3ccccc3)sc(C)c2C)c1 (stereo unspecified)	x	x	n	x	x	x
O=[N+]([O-])c1cccc(S(=O)(=O)Nc2nc3ccccc3nc2Nc2cccc(S(=O)(=O)N3CCCCC3)c2)c1	n	40µM	u	45µM	u	24µM
BrCCOCCOc1ccc2ccccc2c1	n	n	n	n	n	n
CC(C)NC(=O)COc1coc(CN2CCN(c3ccccc3F)CC2)cc1=O	n	n	n	n	n	n
Cc1ccccc1C(=O)NC(=S)NCCC1=CCCCC1	n	n	22.4µM	n	n	n
Cc1cccc2c1-c1sc(C(=O)NCCc3ccc(Cl)cc3)cc1CO2	n	n	u	u	n	x
Cc1oc(-c2cccc(Cl)c2)nc1CN1CCCC(C(=O)N2CCN(c3ccc(F)cc3)CC2)C1 (stereo unspecified)	u	18µM	n	40µM	10µM	x
C[N+](C)(C)CCCC#CC#CCCC[N+](C)(C)C	x	x	39.8µM	x	x	x
SMILES	HP1b chromo inh	G9a block	ALOX12 inh	JMJD2A Tudor inh	BAZ2B inh	PLK1 PBD block
COc1ccc(C(=O)/C=C/Nc2ccc([N+](=O)[O-])cc2)cc1	n	n	u	n	n	n
CCn1nc(C(=O)N(C)C(c2ccccc2)c2ccccc2)c2ccccc2c1=O	x	x	n	x	x	x
NC(=O)C1(N2CCCCC2)CCN(C(=S)Nc2ccc(F)cc2)CC1	n	n	n	n	n	n
COc1ccc(OCCNC(=O)c2ccc3[nH]c(C)c(C)c3c2)cc1	x	x	n	x	x	x
CC(C(=O)Nc1ccc(OCc2ccccc2)cc1)N1CCCC1 (stereo unspecified)	n	u	n	n	n	n
CCOC(=O)c1c(C)n(-c2ccc(C)cc2)c2ccc(OCC(O)CNCC3CCCO3)cc12 (stereo unspecified)	u	16µM	x	13µM	28µM	n
COc1cccc(CNCC(=O)Nc2ccc(N3CCOCC3)cc2)c1	u	3.5µM	n	25µM	50µM	n
Cc1ccc(N2CCN(C(=O)c3noc(-c4ccc(F)cc4)n3)CC2)cc1	x	x	n	x	x	x
COc1cc(CNC(=O)C2CCCCC(=O)N2)cc(OC)c1 (stereo unspecified)	x	x	n	x	x	x
CC(C)(C)c1ccc(C(=O)NNC(=S)NC(=O)c2cccnc2)cc1	n	10µM	u	n	n	n
CN(C)c1ccc(C(CNC(=O)c2ccc(C(C)(C)C)cc2)N2CCOCC2)cc1 (stereo unspecified)	n	11µM	u	u	35µM	x
Cc1ccc(S(=O)(=O)Nc2ccc(N3CCCCC3)cc2)cc1	u	22µM	u	u	35µM	n
O=C(O)C1=CC[C@@H](c2ccc(Cl)cc2)N(S(=O)(=O)c2ccc(Cl)cc2)[C@H]1c1ccc(Br)cc1	n	x	n	n	x	27µM
CCOc1c(Br)cc(/C=C2\N=C(C)OC2=O)cc1Br	n	n	u	n	n	n
COc1ccc(-n2cc(CNCc3cccnc3)c(-c3cccc(F)c3)n2)cc1	n	n[12.7 µM]	n	n	n	n
Cc1ccc(S(=O)(=O)NNC(=O)C2CCN(Cc3ccccc3)CC2)cc1	n	n	n	79µM	n	n
COc1cc2ncnc(Nc3ccc(Cl)cc3F)c2cc1OC	x	x	20µM	x	x	x
COCCNC(=S)N(CCc1c(C)[nH]c2ccc(F)cc12)Cc1cccnc1	n	n[0.501 µM]	n	u	u	n
COc1ccc2c(c1)oc1c(SCc3nc4ccccc4[nH]3)nc(C)nc12	n	x	u	n	x	x
CCCCC1Cc2[nH]c(=S)[nH]c(=O)c2C(c2ccc(C(C)C)cc2)O1 (stereo unspecified)	x	x	40µM	x	x	n
O=C(c1ccoc1)N1CCCCCC1c1nc(-c2cccnc2)no1 (stereo unspecified)	x	x	n	x	x	x
CCCS(=O)(=O)n1nc(-c2ccccc2)cc1N	n	n	n	n	n	n
CCCC1(c2ccccc2)NC(=O)N(CC(=O)N(C)Cc2c(F)cccc2Cl)C1=O (stereo unspecified)	n	n	n	25.1µM	n	23.8µM
O=C(COc1cccc2ccccc12)Nc1nccs1	x	x	n	x	x	x

High-throughput results as filed in PubChem BioAssay.
